The record followed here is the supplement of paper PMC10037445.

Assay [1] has as its system RAW-Dual. As to the kind of experiment: IRF Lucia reporter activity, fold change vs agonist alone; cytotoxicity flag (confluency mask): not cytotoxic; higher = enhanced IRF activity. An outline of the steps: (§1)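 After 50 nL of library stock was delivered by pin tool to RAW-Dual macrophages (50,000 cells/well, DMEM, 384-well plates), a PRR agonist was added 1 h later and the plates were kept at 37 °C, 5% CO2. Twenty hours later, IRF was read from supernatant by QuantiLuc luminescence and NF-κB by QuantiBlue absorbance at 620 nm. Reporter activity is stated as fold change over agonist-alone wells. Wells with IncuCyte confluency under 70% of agonist controls in both mask sets were counted as cytotoxic.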

Assay [2] has as its system RAW-Dual. As to the kind of experiment: IRF Lucia reporter activity, fold change vs agonist alone; cytotoxicity flag (confluency mask): cytotoxic (confluency <70% of control); higher = enhanced IRF activity. The gist of the method:
as §1

Assay [3] concerns RAW-Dual. As to the kind of experiment: IRF Lucia reporter activity, fold change vs agonist alone; higher = enhanced IRF activity. The note with it: agonist: MPLA (TLR4) […]. The gist of the method: as §1
[4] abbreviates: agonist: 3'3'-cGAMP (STING) 10 ug/mL.
Setting [5] is: library stock concentration (final ~1000-fold dilution): 10 mM, cytotoxicity flag (confluency mask): not cytotoxic.

In all, about 2,900 compounds were measured (“IRF Lucia reporter activity, fold change vs agonist alone”: median about 0.9, highest 2% from about 2.8 on). For the sample, the highest values were picked, then their nearest neighbours and some compounds at random.

Take `O=C(c1cc(-c2cc3c(cc2C(=O)N2Cc4ccccc4CC2CN2CCOCC2)OCO3)n2c1CCCC2)N(c1ccccc1)c1ccc(O)cc1` (configuration not stated) (library stock concentration (final ~1000-fold dilution): 10 mM): the results for the “IRF Lucia reporter activity” value in assay [1] (setting [4]) and in assay [1] (agonist: LPS (TLR4) 0.1 ug/mL) were 0.268 and 0.935, respectively.
For `Oc1cc(O)c2c(c1)OC(c1ccc(O)c(O)c1)C(O)[C@H]2c1c(O)cc(O)c2c1OC(c1ccc(O)c(O)c1)C(O)C2` (some centres not stated) (library stock concentration (final ~1000-fold dilution): 10 mM), in that order: 0.867 and 1.27.
For `CC(C)N1CCN(Cc2cnc(-c3cc(-c4cccc5[nH]ccc45)cc4[nH]ncc34)o2)CC1` (library stock concentration (final ~1000-fold dilution): 10 mM), in that order: 0.609 and 1.42.
Turning to `COc1ncc(-c2cc(-c3ncc(CN4CC(C)OC(C)C4)o3)c3cn[nH]c3c2)cc1NS(C)(=O)=O` (configuration not stated) (library stock concentration (final ~1000-fold dilution): 10 mM), the “IRF Lucia reporter activity” value in assay [2] (setting [4]) stood at 0.865; in assay [2] (agonist: LPS (TLR4) 0.1 ug/mL), 4.5.
Consider `CN1CCN(C(=O)c2ccc(-c3ccc4c(C=O)c(O)ccc4c3)s2)CC1` (library stock concentration (final ~1000-fold dilution): 10 mM), for which the results for the “IRF Lucia reporter activity” value in assay [1] (setting [4]) and in assay [1] (agonist: LPS (TLR4) 0.1 ug/mL) were 0.228 and 0.45, respectively.
For `Cc1cnc(Nc2ccc(F)cc2Cl)nc1-c1c[nH]c(C(=O)NC(CO)c2cccc(Cl)c2)c1` (configuration not stated) (library stock concentration (final ~1000-fold dilution): 10 mM), in that order: 0.474 and 1.16.
Consider `CN1CCc2c(c3ccccc3n2Cc2ccc(C(=O)NO)cc2)C1.Cl` (library stock concentration (final ~1000-fold dilution): 10 mM), for which the “IRF Lucia reporter activity” value in assay [1] (setting [4]) is 1.18; in assay [1] (agonist: LPS (TLR4) 0.1 ug/mL), 4.79.
`CN1CCc2c(c3ccccc3n2Cc2ccc(C(=O)NO)cc2)C1.Cl`: the “IRF Lucia reporter activity” value in assay [3] (setting [5]) was determined as 5.65.
`CN1CCc2c(c3ccccc3n2Cc2ccc(C(=O)NO)cc2)C1` (library stock concentration (final ~1000-fold dilution): 10 mM): the “IRF Lucia reporter activity” value in assay [1] (setting [4]) came out at 0.943; in assay [1] (agonist: LPS (TLR4) 0.1 ug/mL), 1.19.
On to `CN1CCc2c(c3ccccc3n2Cc2ccccc2)C1.CN1CCc2c(c3ccccc3n2Cc2ccccc2)C1.O=S(=O)(O)c1cccc2c(S(=O)(=O)O)cccc12`, for which, in assay [3] (library stock concentration (final ~1000-fold dilution): 2 mM, cytotoxicity flag (confluency mask): not cytotoxic), the “IRF Lucia reporter activity” value is 1.25.
With `CN1CCc2c(c3ccccc3n2Cc2ccccc2)C1.CN1CCc2c(c3ccccc3n2Cc2ccccc2)C1.O=S(=O)(O)c1cccc2c(S(=O)(=O)O)cccc12` (library stock concentration (final ~1000-fold dilution): 2 mM), the “IRF Lucia reporter activity” value in assay [1] (setting [4]) turned out to be 1.04; in assay [1] (agonist: LPS (TLR4) 0.1 ug/mL), 1.
`COc1ccc(CC(=O)Nc2nc3c(s2)CCc2ccccc2-3)cc1OC` (library stock concentration (final ~1000-fold dilution): 10 mM): the results for the “IRF Lucia reporter activity” value in assay [1] (setting [4]) and in assay [1] (agonist: LPS (TLR4) 0.1 ug/mL) were 0.989 and 0.961, respectively.
On to `COc1cccc(C=NCCN=Cc2cccc(OC)c2[O-])c1[O-].[Cl-].[Mn+2]` (library stock concentration (final ~1000-fold dilution): 10 mM), for which the entries for the “IRF Lucia reporter activity” value in assay [1] (setting [4]) and in assay [1] (agonist: LPS (TLR4) 0.1 ug/mL) were 1.06 and 0.762, respectively.
With `COc1cccc(C=NCCN=Cc2cccc(OC)c2[O-])c1[O-].[Cl-].[Mn+2]`, in assay [3] (setting [5]), the “IRF Lucia reporter activity” value is 0.946.
On the same count and under the same terms, the same measure for `CCOc1cc(N2CCC(O)CC2)ccc1Nc1ncc2c(n1)N(C)c1ccccc1C(=O)N2C`: 0.32.
With `CCOc1cc(N2CCC(O)CC2)ccc1Nc1ncc2c(n1)N(C)c1ccccc1C(=O)N2C` (library stock concentration (final ~1000-fold dilution): 10 mM), the entries for the “IRF Lucia reporter activity” value in assay [1] (setting [4]) and in assay [1] (agonist: LPS (TLR4) 0.1 ug/mL) were 0.518 and 0.253, respectively.
With `Cc1nc(Nc2cnn(C3CCNCC3)c2)nc2c1N(C)C(=O)c1cc3ccccc3cc1N2C` (library stock concentration (final ~1000-fold dilution): 10 mM), the “IRF Lucia reporter activity” value was 1.96 in assay [2] (setting [4]) and 3.05 in assay [2] (agonist: LPS (TLR4) 0.1 ug/mL).
With `CN1c2ccccc2C(=O)Nc2cnc(Nc3ccc(N4CCC(O)CC4)cc3)nc21` (library stock concentration (final ~1000-fold dilution): 10 mM), the “IRF Lucia reporter activity” value in assay [1] (setting [4]) stood at 0.137; in assay [1] (agonist: LPS (TLR4) 0.1 ug/mL), 0.438.
With `Cc1nc(Nc2cnn(C3CCNCC3)c2)nc2c1N(C)C(=O)c1cc3ccccc3cc1N2C`, in assay [3] (library stock concentration (final ~1000-fold dilution): 10 mM, cytotoxicity flag (confluency mask): cytotoxic (confluency <70% of control)), the “IRF Lucia reporter activity” value worked out at 3.71.
For the compound `COc1cc(C(=O)O)ccc1NC(=O)C1NC(CC(C)(C)C)C(C#N)(c2ccc(Cl)cc2F)C1c1cccc(Cl)c1F` (configuration not stated), in assay [3] (setting [5]), the “IRF Lucia reporter activity” value was 0.67.
Consider `COc1cc(C(=O)O)ccc1NC(=O)C1NC(CC(C)(C)C)C(C#N)(c2ccc(Cl)cc2F)C1c1cccc(Cl)c1F` (configuration not stated) (library stock concentration (final ~1000-fold dilution): 10 mM), for which the entries for the “IRF Lucia reporter activity” value in assay [1] (setting [4]) and in assay [1] (agonist: LPS (TLR4) 0.1 ug/mL) were 0.62 and 0.186, respectively.
Regarding `CC(C)(C)CC1NC(C(=O)NC2CCC(O)CC2)C(c2cccc(Cl)c2F)C12C(=O)Nc1cc(Cl)ccc12` (configuration not stated) (library stock concentration (final ~1000-fold dilution): 10 mM), the “IRF Lucia reporter activity” value in assay [2] (setting [4]) was 0.342; in assay [2] (agonist: LPS (TLR4) 0.1 ug/mL), 3.33.
As to `O=c1cc(-c2ccccc2)oc2cc(OC3OC(CO)C(O)C(O)C3O)c(O)c(O)c12` (configuration not stated) (library stock concentration (final ~1000-fold dilution): 10 mM), the “IRF Lucia reporter activity” value was found to be 0.862 in assay [1] (setting [4]) and 0.849 in assay [1] (agonist: LPS (TLR4) 0.1 ug/mL).
In the case of `CC(Nc1ncnc2[nH]cnc12)c1cc2cccc(Cl)c2c(=O)n1-c1ccccc1` (configuration not stated) (library stock concentration (final ~1000-fold dilution): 10 mM), the “IRF Lucia reporter activity” value in assay [1] (setting [4]) worked out at 0.659; in assay [1] (agonist: LPS (TLR4) 0.1 ug/mL), 0.799.
